Several values for one entry are separate records, joined by “and”; a condition that tells them apart may be missing. Equal entries are not always repeated. Structures can show the parent of a compound that is named as a salt. Among all 5,800 compounds or so, about 620 (11%) showed activity.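 Rule for the calls: active = score above a cut-off or among the top three wells of a plate; in these data no inactive exceeds 0.85.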 What follows is part of a selection rich in actives, with near analogues and random picks from the rest.
System: primary human hepatic stellate cells (donor 1)
Test: scaled lipid accumulation score (0 = DMSO-like, 1 = nortriptyline-like); higher = stronger HSC inactivation (lipid re-accumulation), active = hit call of the paper
Details: 48 h
[1] = library stock concentration: 3.33 mM
[2] = library stock concentration: 10 mM
[3] = library stock concentration: 1 mM
[4] = library stock concentration: 80 uM
[5] = library stock concentration: 400 uM
[6] = library stock concentration: 2 mM

CC(C)(Cc1ccc2ccccc2c1)NC[C@@H](O)COc1cccc(Cl)c1C#N
scaled lipid accumulation score [1]: 0.524 (inactive)
scaled lipid accumulation score [2]: 0.023 (inactive)

CC(C)Oc1ccc(Cc2ccc(NC3=NCCN3)cc2)cc1
scaled lipid accumulation score [3]: 0.221 (inactive)

CN(C)C/C=C/C(=O)Nc1cc2c(Nc3ccc(F)c(Cl)c3)ncnc2cc1O[C@H]1CCOC1
scaled lipid accumulation score [4]: 0.425 (inactive)
scaled lipid accumulation score [5]: 0.614 (inactive)
scaled lipid accumulation score [2]: 0.544 (inactive)

CN(C)CC=CC(=O)Nc1cc2c(Nc3ccc(F)c(Cl)c3)ncnc2cc1O[C@H]1CCOC1 [Afatinib (BIBW2992)]
scaled lipid accumulation score [1]: 1.12 (active)

CN(C)C/C=C/C(=O)Nc1cc2c(Nc3ccc(F)c(Cl)c3)ncnc2cc1O[C@H]1CCOC1 [Afatinib  (TOVOK,  BIBW-2992) (2 mM)]
scaled lipid accumulation score [6]: 1.29 (active)

CN(C)C/C=C/C(=O)Nc1cc2c(Nc3ccc(F)c(Cl)c3)ncnc2cc1O[C@H]1CCOC1 [Afatinib (BIBW2992)]
scaled lipid accumulation score [2]: 0.323 (inactive)

CN(C)C/C=C/C(=O)Nc1cc2c(Nc3ccc(F)c(Cl)c3)ncnc2cc1O[C@H]1CCOC1 [Afatinib  (TOVOK,  BIBW-2992) (10 mM)]
scaled lipid accumulation score [2]: 0.256 (inactive)

CN(C)CC=CC(=O)Nc1cc2c(Nc3ccc(F)c(Cl)c3)ncnc2cc1OC1CCOC1 (stereo not drawn)
scaled lipid accumulation score [6]: 0.855 (active)

CN(C)C/C=C/C(=O)Nc1cc2c(Nc3ccc(F)c(Cl)c3)ncnc2cc1O[C@H]1CCOC1 [Afatinib  (TOVOK,  BIBW-2992) (0.4 mM)]
scaled lipid accumulation score [5]: 0.318 (inactive)

Cc1cc(/C(=C/Nc2ccc(Cl)cc2)C(=O)Nc2ccc(Cl)cc2)on1
scaled lipid accumulation score [2]: 0.332 (inactive)

CCCCCC#CCC#CCCCCCCCC(=O)O [9,12-Octadecadiynoic Acid]
scaled lipid accumulation score [3]: 0.001 (inactive)

Cc1c(C)c2c(c(C)c1O)CCC(C)(CCCC(C)CCCC(C)CCCC(C)C)O2 (stereo not drawn) [Alpha-tochopherol]
scaled lipid accumulation score [2]: ≤ 0 (inactive)

COc1cc(C[C@H]2C(=O)OC[C@@H]2Cc2ccc(OC)c(OC)c2)ccc1O [Arctigenin]
scaled lipid accumulation score [2]: ≤ -0.006 (inactive)

C/C(=N\NC(=O)C1C(=O)NCC1c1ccccc1)c1cccc(Br)c1 (stereo not drawn)
scaled lipid accumulation score [2]: ≤ -0.001 (inactive)

CCOC(=O)C1=C(N)Oc2ccc(Br)cc2C1C(C#N)C(=O)OCC (stereo not drawn)
scaled lipid accumulation score [1]: 0.391 (inactive)
scaled lipid accumulation score [2]: 0.006 (inactive)

CCOC(=O)C1=C(N)Oc2ccc(Br)cc2[C@H]1[C@H](C#N)C(=O)OCC
scaled lipid accumulation score [2]: 1.15 (active)

CCCCCCCCCCCCCCCC(=O)OCC(O)C1OC(=O)C(O)=C1O [L-Ascorbyl 6-palmitate]
scaled lipid accumulation score [1]: 0.009 (inactive)
scaled lipid accumulation score [2]: ≤ 0 (inactive)

CC1(CN2CCC(n3c(=O)[nH]c4ccccc43)CC2)OCc2ccccc2-n2cccc21 (stereo not drawn)
scaled lipid accumulation score [2]: 0.057 (inactive)

O=C(Nc1cc(Cl)cc2c1[nH]c1cnccc12)c1cccnc1 [IKK Inhibitor X]
scaled lipid accumulation score [1]: ≤ 0 (inactive)

COc1cc2c(N3CCN(C(=O)Nc4ccc(OC(C)C)cc4)CC3)ncnc2cc1OCCCN1CCCCC1 [listing 1 of 2 here]
scaled lipid accumulation score [5]: 0.045 (inactive)
scaled lipid accumulation score [6]: 0.538 (inactive)
scaled lipid accumulation score [2]: 0.65 (inactive)

C#Cc1cccc(Nc2ncnc3cc(OCCOC)c(OCCOC)cc23)c1 [Erlotinib]
scaled lipid accumulation score (library stock concentration: 5.1 mM): ≤ -0.006 (inactive)

C#Cc1cccc(Nc2ncnc3cc(OCCOC)c(OCCOC)cc23)c1
scaled lipid accumulation score [4]: ≤ -0.009 (inactive)
scaled lipid accumulation score [5]: ≤ -0.009 (inactive) and ≤ -0.005 (inactive)
scaled lipid accumulation score [6]: ≤ -0.009 (inactive) and ≤ -0.005 (inactive)
scaled lipid accumulation score [2]: 0.052 (inactive) and 0.04 (inactive)

COc1cc2ncnc(Nc3ccc(NC(=O)c4ccccc4)cc3)c2cc1OC [Aurora Kinase Inhibitor II]
scaled lipid accumulation score [1]: ≤ 0 (inactive)

C#Cc1cccc(Nc2ncnc3cc(OC)c(OCCCCCCC(=O)NO)cc23)c1
scaled lipid accumulation score [1]: 0.652 (inactive)
scaled lipid accumulation score [2]: 0.306 (inactive)

COc1cc2c(Nc3ccc(NC(=O)c4ccccc4)cc3)ncnc2cc1OCCCN1CCOCC1 [listing 1 of 4 here]
scaled lipid accumulation score [1]: 1.06 (active)
scaled lipid accumulation score [2]: 1.11 (active)

COc1cc2c(Nc3ccc(NC(=O)c4ccccc4)cc3)ncnc2cc1OCCCN1CCOCC1 [listing 2 of 4 here]
scaled lipid accumulation score [2]: 1.14 (active)

C#Cc1cccc(Nc2ncnc3cc(OCCOC)c(OCCOC)cc23)c1 [Erlotinib HCl (OSI-744)]
scaled lipid accumulation score [1]: ≤ 0 (inactive)
scaled lipid accumulation score [2]: ≤ 0 (inactive)

COc1cc2c(Nc3ccc(NC(=O)c4ccccc4)cc3)ncnc2cc1OCCCN1CCOCC1 [listing 3 of 4 here]
scaled lipid accumulation score [4]: ≤ -0.001 (inactive)
scaled lipid accumulation score [5]: ≤ -0.009 (inactive)
scaled lipid accumulation score [6]: 0.256 (inactive)

COc1cc2ncnc(N3CCN(C(=O)Nc4ccc(Oc5ccccc5)cc4)CC3)c2cc1OC
scaled lipid accumulation score [4]: ≤ -0.001 (inactive)
scaled lipid accumulation score [5]: ≤ -0.001 (inactive)
scaled lipid accumulation score [6]: ≤ -0.001 (inactive)
scaled lipid accumulation score [2]: ≤ -0.001 (inactive)

COc1cc2c(N3CCN(C(=O)Nc4ccc(OC(C)C)cc4)CC3)ncnc2cc1OCCCN1CCCCC1 [Tandutinib (MLN518)]
scaled lipid accumulation score [1]: 0.295 (inactive)
scaled lipid accumulation score [2]: 0.406 (inactive)

COc1cc2c(Nc3ccc(NC(=O)c4ccccc4)cc3)ncnc2cc1OCCCN1CCOCC1 [listing 4 of 4 here]
scaled lipid accumulation score [2]: 1.03 (active)

COc1cc2c(N3CCN(C(=O)Nc4ccc(OC(C)C)cc4)CC3)ncnc2cc1OCCCN1CCCCC1 [listing 2 of 2 here]
scaled lipid accumulation score [2]: 1.24 (active)

COc1cc2ncnc(N3CCN(C(=O)Nc4ccc(Oc5ccccc5)cc4)CC3)c2cc1OC [PDGF Receptor Tyrosine Kinase Inhibitor III]
scaled lipid accumulation score [1]: ≤ 0 (inactive)

C[C@]12C=CC(=O)N[C@@H]1CC[C@@H]1[C@@H]2CC[C@]2(C)[C@@H](C(=O)Nc3cc(C(F)(F)F)ccc3C(F)(F)F)CC[C@@H]12 [Dutasteride]
scaled lipid accumulation score [1]: ≤ 0 (inactive)
scaled lipid accumulation score [2]: 0.409 (inactive)

Cc1cc(Nc2nc(-c3ccccc3)nc3ccccc23)n[nH]1 [GSK-3 Inhibitor XIII]
scaled lipid accumulation score [1]: ≤ 0 (inactive)

CCCCCC=CCC=CCCCCCCCC(=O)OC(COC(=O)CCCCCCCCCCCCCCC)COP(=O)(O)OCCN (stereo not drawn) [1-Palmitoyl-2-linoleoyl PE]
scaled lipid accumulation score [3]: 0.006 (inactive)

CCCCC/C=C\C/C=C\C/C=C\CCCCCCC(=O)OCC [Dihomo-.gamma.-Linolenic Acid ethyl ester]
scaled lipid accumulation score [3]: 0.019 (inactive)

COc1ccc2cc(CC(=O)O)ccc2c1 [6-methoxy Naphthalene Acetic Acid]
scaled lipid accumulation score [3]: 0.002 (inactive)

Source: the supplement of paper PMC9135407
